# Laboratory results taken from the supplement of paper PMC12297408.
# Where a name gives a salt, the structure may show the parent alone. The campaign covered roughly 1,300 compounds. About 40 (3%) showed activity. What follows is part of a selection rich in actives, with near analogues and random picks from the rest. Values without a mark were called inactive.
# System: Plasmodium falciparum NF54/iGP1_RE9H ulg8 stage V gametocytes
# Assay: gametocyte viability (luciferase signal relative to DMSO control) (% of DMSO control); higher = less gametocytocidal activity, active = 50 or less
# Conditions: exposure time: 72 h
# In short: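 Compounds from 10 mM DMSO stocks were spotted at nanolitre scale into 96-well plates, and day-12 stage V NF54/iGP1_RE9Hulg8 gametocytes (~2.5% gametocytemia, 3% hematocrit; medium with 0.5% Albumax II) were added to reach 10 µM or 1 µM, one well per concentration. The plates were kept at 37 °C for 72 h. Luminescence was then read on an IVIS Lumina II after mixing 90 µl of culture with 10 µl D-luciferin (30 mg/ml). Viability values are relative to the plate's mean DMSO vehicle signal.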
SMILES,gametocyte viability (concentration: 1 µM),gametocyte viability (concentration: 10 µM)
Cc1[nH]c(=O)c(C#N)cc1-c1ccncc1 [Milrinone],81,82.1
CN(C)[C@@H]1C(=O)C(C(=O)NCNCCCC[C@H](N)C(=O)O)=C(O)[C@@]2(O)C(=O)C3=C(O)c4c(O)cccc4[C@@](C)(O)[C@H]3C[C@@H]12 [Lymecycline],88.7,84.6
CN(Cc1cnc2nc(N)nc(N)c2n1)c1ccc(C(=O)N[C@@H](CCC(=O)O)C(=O)O)cc1 [Methotrexate],91.4,87.9
"COCCc1ccc(OCC(O)CNC(C)C)cc1 (racemic) [Metoprolol-(+,-) (+)-tartrate salt]",94,94
CCN(CCCc1ccccc1)CCCc1ccccc1 [Alverine citrate salt],82.3,82
CCCc1nc2c(C)cc(-c3nc4ccccc4n3C)cc2n1Cc1ccc(-c2ccccc2C(=O)O)cc1 [Telmisartan],80,88.2
Clc1ccccc1CN1CCc2sccc2C1 [Ticlopidine hydrochloride],96,93.2
Cc1c(Cl)cccc1Nc1ccccc1C(=O)O [Tolfenamic acid],83.6,90.8
C[C@]12CCC(=O)C=C1C=C[C@@H]1[C@@H]2CC[C@@]2(C)[C@H]1CC[C@@]21CCC(=O)O1 [Canrenone],80,83.7
CC(C)c1ccc2oc3nc(N)c(C(=O)O)cc3c(=O)c2c1 [Amlexanox],80,81.5
O=C1c2cccc3c2[C@H](CCC3)CN1[C@@H]1CN2CCC1CC2 [Palonosetron hydrochloride],85.5,81.6
CC(=O)c1ccc2c(c1)N(CCCN1CCC(CCO)CC1)c1ccccc1S2 [Piperacetazine],79.4,80.8
CSc1ccc2c(c1)N(CCC1CCCCN1C)c1ccccc1S2 (stereo not given) [Thioridazine hydrochloride],87.7,30.1 (active)
N=C(N=C(N)N)N1CCOCC1 [Moroxidine hydrochloride],83.9,87.9
Cc1cccc(C)c1NC(=O)C(C)N (stereo not given) [Tocainide hydrochloride],91.8,90.2
O=C1c2c(O)ccc(O)c2C(=O)c2c(NCCNCCO)ccc(NCCNCCO)c21 [Mitoxantrone dihydrochloride],86.2,12.9 (active)
"O=C1c2cccc(O)c2C(=O)c2c(O)cccc21 [1,8-Dihydroxyanthraquinone]",82.8,85.1
CC(C)(C#N)c1cc(Cn2cncn2)cc(C(C)(C)C#N)c1 [Anastrozole],77.6,45.8 (active)
CCN(CC)CCNC(C(=O)OCCC(C)C)c1ccccc1 (stereo not given) [Camylofine chlorhydrate],79.9,85.5
COc1cc(C(=O)N2CCOCC2)cc(OC)c1OC [Trimetozine],81.7,80.2
CC(=O)OCC(=O)[C@@]12OC3(CCCC3)O[C@@H]1C[C@H]1[C@@H]3CCC4=CC(=O)C=C[C@]4(C)[C@@]3(F)[C@@H](O)C[C@@]12C [Amcinonide],93.1,92.1
CC(C)(C)NC(=O)[C@@H]1C[C@@H]2CCCC[C@@H]2CN1C[C@@H](O)[C@H](Cc1ccccc1)NC(=O)[C@H](CC(N)=O)NC(=O)c1ccc2ccccc2n1 [Saquinavir mesylate],82.4,78.9
CC#C[C@]1(O)CC[C@H]2[C@@H]3CCC4=CC(=O)CCC4=C3[C@@H](c3ccc(N(C)C)cc3)C[C@@]21C [Mifepristone],83.1,83.2
COc1cc(NC(C)CCCN)c2ncccc2c1 (stereo not drawn) [Primaquine diphosphate],83.1,35.1 (active)
C=C(CC)C(=O)c1ccc(OCC(=O)O)c(Cl)c1Cl [Ethacrynic acid],90.4,92.5
"CN(Cc1cnc2nc(N)nc(N)c2n1)c1ccc(C(=O)N[C@@H](CCC(=O)O)C(=O)O)cc1 (racemic) [Amethopterin (R,S)]",80.3,83.6
"CC(C)NCC(O)c1ccc(O)c(O)c1 (single isomer, unassigned; (+)) [(+)-Isoproterenol (+)-bitartrate salt]",100,97.8
OCCN1CCN(CCCN2c3ccccc3Sc3ccc(C(F)(F)F)cc32)CC1 [Fluphenazine dihydrochloride],89.1,68.1

SMILES,gametocyte viability (concentration: 1 µM),gametocyte viability (concentration: 10 µM)
Cc1cc(NC(=O)C2=C(O)c3ccccc3S(=O)(=O)N2C)no1 [Isoxicam],82.8,81.8
COc1ccccc1N1CCN(CCCNc2cc(=O)n(C)c(=O)n2C)CC1 [Urapidil hydrochloride],75.6,48.5 (active)
CCOC(=O)N1CCC(=C2c3ccc(Cl)cc3CCc3cccnc32)CC1 [Loratadine],86,87.7
Cc1c(F)c(N2CCNC(C)C2)cc2c1c(=O)c(C(=O)O)cn2C1CC1 (stereo not given) [Grepafloxacin],93.9,95.3
O=C1NCCN1CCN1CCC(c2cn(-c3ccc(F)cc3)c3ccc(Cl)cc23)CC1 [Sertindole],97.7,82.3
C[C@H]1[C@H](NC(=O)/C(=N\OC(C)(C)C(=O)O)c2csc(N)n2)C(=O)N1S(=O)(=O)O [Aztreonam],96.9,96
OCCN1CCN(CC/C=C2/c3ccccc3Sc3ccc(Cl)cc32)CC1 [Zuclopenthixol hydrochloride],100,95.8
C[C@]12CC[C@@H]3c4ccc(O)cc4C[C@@H](CCCCCCCCC[S+]([O-])CCCC(F)(F)C(F)(F)F)[C@H]3[C@@H]1CC[C@@H]2O (stereo partly drawn) [Fulvestrant],90.3,84.7
CCN(CC)CCCC(C)Nc1ccnc2cc(Cl)ccc12 (stereo not drawn) [Chloroquine diphosphate],82.8,86.8
Cc1ccc(S(=O)(=O)NC(=O)NN2CC3CCCC3C2)cc1 (stereo not given) [Gliclazide],91.8,88.7
COc1ccc(/C=C/C(=O)Nc2ccccc2C(=O)O)cc1OC [Tranilast],68.5,40.9 (active)
C#Cc1cccc(Nc2ncnc3cc(OCCOC)c(OCCOC)cc23)c1 [Erlotinib],70.7,37.2 (active)
O=C1[C@H]2CCCC[C@H]2C(=O)N1CCCCN1CCN(c2nsc3ccccc23)CC1 [Perospirone],64.7,39.7 (active)
Nc1ccc(S(=O)(=O)Nc2nccs2)cc1 [Sulfathiazole],96.7,91.9
CN1CCN(CCCN2c3ccccc3Sc3ccc(Cl)cc32)CC1 [Prochlorperazine dimaleate],81.3,78.9
CN1CCC(=C2c3ccccc3CCc3cccnc32)CC1 [Azatadine maleate],79.7,80.8
CN/C(=N\CCSCc1nc[nH]c1C)NC#N [Cimetidine],100,94.5
Cn1nnc2c(C(N)=O)ncn2c1=O [Temozolomide],86.9,88.1
CCC(C)(C)C(=O)O[C@H]1C[C@@H](C)C=C2C=C[C@H](C)[C@H](CC[C@@H]3C[C@@H](O)CC(=O)O3)[C@H]21 [Simvastatin],80.4,85.5
C[C@H](CCC(=O)O)[C@H]1CC[C@H]2[C@@H]3C(=O)C[C@@H]4CC(=O)CC[C@]4(C)[C@H]3CC(=O)[C@]12C [Dehydrocholic acid],95.4,93.6
Nc1c2ccccc2nc2ccccc12 [Aminacrine],85.8,81.4
C[C@]12CC[C@@H]3c4ccc(O)cc4CC[C@H]3[C@@H]1CC[C@@H]2O [Estradiol-17 beta],69.7,41.9 (active)
Clc1ccc(C(Cn2ccnc2)OCc2c(Cl)cccc2Cl)c(Cl)c1 (stereo not given) [Isoconazole],91.2,90.9
C=C1/C(=C\C=C2/CCC[C@]3(C)[C@@H]([C@H](C)/C=C/[C@@H](O)C4CC4)CC[C@@H]23)C[C@@H](O)C[C@@H]1O [Calcipotriene],79.2,64.3
CC(C)NC[C@@H](O)COc1cccc2ccccc12 [(R)-Propranolol hydrochloride],93.4,89
COC1=C(OC)C(=O)C(CCCCCCCCCCO)=C(C)C1=O [Idebenone],88,86.8
O=C1CC[C@@H](C(=O)N2CSC[C@H]2C(=O)O)N1 [Pidotimod],83.8,81.2
